SKKanGAS inh: S. pyogenes SKKanGAS growth inhibitors in kanamycin, primary screen, streptokinase expression inhibitor project, SKKanGAS strain, BacTiter-Glo luminescence. 6 h. inhibition, % at 7.5 µM. 1.3% of 300,000 active. AID 1662, 2009;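 active = mean replicate score, as percent of positive control median, at least 50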;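 also: strain carries kanamycin resistance gene driven by streptokinase promoter and grows in 40 µg/ml kanamycin; loss of luminescence reflects streptokinase promoter inhibition or plain growth inhibition; 0% = median of DMSO wells and 100% = positive control at its reference dose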
tim23-1 inh: growth inhibitors of tim23-1 mutant yeast, primary screen, luminescence, uHTS | 1.3% of 330,000 active | S. cerevisiae tim23-1 growth, BacTiter-Glo luminescence, 24 h | inhibition, % at 20 µM;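 active = growth inhibition of the mutant yeast at or above 50%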;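 also: temperature-sensitive mutant grown at 25 °C; plate controls were DMSO-treated mutant yeast for no effect and medium wells lacking yeast for full effect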
TIM10 inh: growth inhibitors of isogenic TIM10 control yeast, primary screen, counter-screen for tim10-1 yeast inhibitor project, luminescence, uHTS | S. cerevisiae TIM10 strain growth, BacTiter-Glo luminescence, 24 h | 1.4% of 330,000 active | inhibition, % at 10 µM;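 active = inhibition of 40% or more at the single tested concentration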;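 also: wild-type TIM10 isogenic control strain grown at permissive 25 °C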
NLRP3 yeast inh: NALP3 inflammasome inhibitors in reconstituted yeast, primary screen, luminescence, uHTS | Yeast reconstituted NLRP3/ASC/caspase-1, beta-gal luminescence, 24 h | inhibition, % at 10 µM | 0.39% of 330,000 active;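 active = inhibition of 50% or more; inactive = inhibition below 50%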;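 also: plate controls were induced DMSO wells for no effect and uninduced yeast grown without galactose for full effect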
PfHsp90 yeast 2: growth inhibition of PfHsp90-expressing yeast, primary screen, antimalarial PfHsp90 inhibitor project, S. cerevisiae, BacTiter-Glo luminescence, single point, set 2. BacTiter-Glo ATP, 48 h; yeast lacking PDR1 and PDR3 efflux regulators. inhibition, % at 9.4 µM. 0.32% of 310,000 active. AID 504621, 2011;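 active = every replicate shows inhibition above about 80%, whatever the replicate mean, limit read from the data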;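 also: 0% = DMSO neutral controls and 100% = 20 µM radicicol positive controls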
tim10-1 inh: growth inhibitors of tim10-1 mutant yeast, primary screen, luminescence, uHTS; S. cerevisiae tim10-1 ts strain growth, BacTiter-Glo, 24 h; inhibition, % at 20 µM; 2.2% of 330,000 active; AID 463190, 2010;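 active = inhibition of at least 40%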;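 also: mutant grown at 25 °C; 0% = DMSO wells with yeast and 100% = wells holding no yeast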
tim10-1 conf: growth inhibitors of tim10-1 mutant yeast, confirmation, single concentration, luminescence, S. cerevisiae; 56% of 7,400 active; shares compounds with tim10-1 inh; AID 463213, 2010; S. cerevisiae tim10-1 ts strain growth, BacTiter-Glo, 24 h; inhibition, % at 20 µM;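 active = inhibition of yeast growth at or above a set limit in either of two repeat tests at 20 µM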;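 also: tim10-1 mutant grown at permissive 25 °C to find synthetic lethal compounds; 0% = DMSO yeast wells and 100% = medium wells without yeast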
TIM10 conf: growth inhibitors of wild-type TIM10 yeast, confirmation, counter-screen for tim10-1 synthetic lethality project, single concentration, luminescence, S. cerevisiae | shares compounds with TIM10 inh | S. cerevisiae tim10 strain growth, BacTiter-Glo luminescence, 24 h | inhibition, % at 10 µM | 63% of 4,600 active | AID 463215, 2010;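 active = inhibition of yeast growth at or above a set limit in either of two replicates at 10 µM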;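 also: this counterscreen used the strain with wild-type TIM10; 0% = yeast with DMSO and 100% = medium wells lacking yeast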
tim23-1 confirm: tim23-1 mutant yeast growth inhibitors, confirmation, luminescence, single concentration; S. cerevisiae tim23-1 growth, BacTiter-Glo luminescence, 24 h; shares compounds with tim23-1 inh; 83% of 4,400 active; inhibition, % at 20 µM;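 active = inhibition above about 39% in either of two replicate wells at 20 µM, limit read from the data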;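 also: temperature-sensitive tim23-1 mutant grown at 25 °C; 0% = DMSO wells with yeast and 100% = medium wells without yeast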
An asterisk follows results filed as active; / = no result given. The list is not random: actives were taken first. Their share in the collection is about 4.6%.

SMILES | SKKanGAS inh | tim23-1 inh | TIM10 inh | NLRP3 yeast inh | PfHsp90 yeast 2 | tim10-1 inh | tim10-1 conf | tim23-1 confirm | others
Cc1cc(C(=O)O/N=C(\N)c2ccc(C(C)(C)C)cc2)no1 | 4 | 70* | 61* | 9 | / | 47* | 58* | 78* | TIM10 conf=45*
O=C(/C=C/c1ccco1)NC(=S)Nc1ccccc1N1CCOCC1 | -5 | 55* | 43* | 16 | / | 50* | 27 | 48* | TIM10 conf=51*
CCOC(=O)N1CCN(C(=O)CCCn2nnnc2CN2CCC(C)CC2)CC1 | 3 | -2 | 12 | 8 | -28 | 5 | / | /
COc1cccc(/C=C2\C(=O)N(c3cccc(C)c3)C(=O)c3ccccc32)c1 | 5 | 75* | 41* | 0 | -58 | 43* | 46* | 68* | TIM10 conf=46*
Cc1ccc(CSc2nnc(CS(=O)Cc3ccc(Cl)cc3Cl)n2C)cc1 (stereo not given) | -10 | 51* | 47* | -2 | -9 | 47* | 37* | 44* | TIM10 conf=48*
CCCc1[nH][nH]c(=O)c1C(c1cccc(Cl)c1)C(C#N)C#N (stereo not given) | 7 | 25 | 21 | 8 | -43 | 32 | / | /
COc1ccc(S(=O)(=O)N2CCOCC2)cc1NC(=O)CSc1nnc2n1CCCCC2 | / | -14 | -8 | 3 | -18 | -15 | / | /
CC(=O)Oc1c(-c2ccc(Br)o2)oc2ccccc2c1=O | 86* | 65* | 73* | 34 | -27 | 53* | 60* | 86* | TIM10 conf=78*
CCc1cc(=O)n2[nH]c(C)c(-c3ccc(OC)cc3)c2n1 | -2 | 12 | 9 | 14 | 4 | 20 | / | /
O=C(CSCc1ccccc1Br)N/N=C/c1ccc2c(c1)OCO2 | 32 | 60* | 33 | 12 | 3 | 51* | 46* | 50*
CN(C)c1nc(N/N=C/c2ccccc2O)nc(Nc2ccc(F)cc2)n1 | 93* | 59* | 19 | 12 | 16 | 47* | 37* | 67*
Cc1ccc(N(C)S(=O)(=O)c2cccc(C(=O)NNC(=O)c3ccncc3)c2)cc1 | / | -7 | -10 | 18 | 12 | 1 | / | /
COc1ccc(C(CC(=O)O)NC(=O)COc2ccc(C)cc2)cc1OC (stereo not given) | 3 | 9 | 3 | -1 | 17 | -4 | / | /
COc1ccc(C(=O)/C=C2/C(=O)Nc3ccccc32)cc1OC | 0 | 80* | 76* | 26 | -14 | 64* | 65* | 57* | TIM10 conf=73*
COc1ccccc1C/C(N)=N/OC(=O)c1cccs1 | 4 | 77* | 59* | 2 | -9 | 64* | 53* | 64* | TIM10 conf=61*
CCCCc1ccc(NC(=S)Nc2cccnc2)cc1 | 1 | 23 | 15 | 11 | -3 | 36 | / | /
Nc1nnc(SC2CC(=O)N(c3ccccc3)C2=O)s1 (stereo not given) | 2 | 59* | 30 | 22 | -7 | 66* | 53* | 58*
Cc1[nH]n(-c2ccccc2)c(=O)c1C(C[N+](=O)[O-])c1ccccc1Cl (stereo not given) | 6 | 74* | 44* | 27 | -52 | 61* | 59* | 75* | TIM10 conf=56*
CCC(C)(C(=O)NC1CCCC1)N(C(=O)CC1NC(=O)NC1=O)c1c(C)n(C)n(-c2ccccc2)c1=O (stereo not given) | 1 | 12 | 8 | -3 | 2 | 7 | / | /
CC(C)CNC(=S)N(CCCO)Cc1cc2cc3c(cc2[nH]c1=O)OCO3 | 0 | 8 | -9 | 15 | 15 | 1 | / | /
CCOc1ccccc1NC(=O)CN1C(=O)CSC(C)C1=O (stereo not given) | -3 | 7 | -9 | 2 | 3 | 5 | / | /
CC(C)(C)NC(=O)NC(=O)COC(=O)CCC1CCCC1 | 3 | 29 | 18 | 9 | -8 | 9 | / | /
Cc1noc2ncnc(Sc3ccc(Cl)cc3)c12 | -2 | 58* | 31 | 37 | / | 51* | 57* | 49*
c1ccc(Cn2nnc3c(N4CCCCCC4)ncnc32)cc1 | 17 | 22 | -8 | 12 | -26 | 19 | / | /
O=C(CNC(=O)c1ccccc1)N/N=C/c1cc(Br)ccc1O | -4 | -16 | 8 | 4 | -12 | 24 | / | /
SMILES | SKKanGAS inh | tim23-1 inh | TIM10 inh | NLRP3 yeast inh | PfHsp90 yeast 2 | tim10-1 inh | tim10-1 conf | tim23-1 confirm | others
O=C(Nc1ccccc1O)C(c1ccccc1)c1ccccc1 | 18 | 40 | 22 | 2 | -7 | 14 | / | /
CCN(CC)CCNc1c2c(c(C#N)c3nc4ccccc4n13)CCCC2 | -1 | 57* | 60* | 28 | -36 | 68* | 56* | 67* | TIM10 conf=53*
CS(=O)(=O)c1ccccc1-c1nnc(NC(=O)c2ccc(S(=O)(=O)N3CCCC3)cc2)o1 | 6 | 15 | 5 | 2 | -2 | 8 | / | /
O=C1c2ccccc2C(Nc2ccc(Cl)cn2)N1Cc1ccccc1 (stereo not given) | 7 | 56* | 42* | 19 | -30 | 44* | 29 | 54* | TIM10 conf=46*
COc1ccccc1Nc1nc(-c2sc(N)nc2C)cs1 | 23 | 8 | 7 | 3 | -8 | 13 | / | /
Cc1ccc(C)c(S(=O)(=O)N2CCCC2CNC(=O)C(=O)NCc2ccccn2)c1 (stereo not given) | 15 | 24 | 14 | 8 | 23 | 38 | / | /
O=C(/C=C/c1ccccn1)c1cc(Br)ccc1O | 8 | 78* | 72* | 18 | 104* | 70* | 62* | 75* | TIM10 conf=68*
Cc1cc(C)nc(-n2nc(C)cc2NC(=O)CNCc2ccccc2)n1 | -10 | 4 | 2 | 2 | / | 26 | / | /
CN1C(=O)/C(=C\c2cc(N=Nc3ccccc3)ccc2O)SC1=S | 83* | 62* | 40 | 39 | 25 | 42* | 24 | 67*
COc1ccccc1NC(=O)Nc1ccc(-n2ccc(C(F)(F)F)n2)cc1 | 3 | 64* | 30 | 16 | 10 | 54* | 50* | 60*
COc1cc(/C=C(\C#N)c2ccccn2)cc(OC)c1O | -4 | 16 | 23 | 36 | -5 | 6 | / | /
COc1ccccc1N1CCN(C(=O)c2cccc(S(=O)(=O)Nc3ccccc3F)c2)CC1 | / | 14 | -4 | 19 | / | 3 | / | /
COC(=O)[C@@]1(Cc2ccc(OC)cc2)[C@H]2c3cc(C(=O)N(C)C)n(CCc4ccc(OC)c(Br)c4)c3C[C@H]2CN1C(=O)c1ccccc1 | 2 | 20 | 10 | 23 | / | 16 | / | /
CCCCOc1ccc(-c2cc(C(=O)NNC(=S)NCC)c3ccccc3n2)cc1 | 63* | 67* | 47* | 10 | -36 | 72* | 70* | 74* | TIM10 conf=46*
COc1ccc(C)cc1NC(=O)C(=O)N/N=C(\C)CC(=O)Nc1cccnc1 | 6 | 14 | 13 | 16 | -16 | -5 | / | /

Compound activity from PubChem.
